{
  "source": "PubChem BioAssay (NCATS)",
  "note": "This is one part of the list. Inconclusive results are not listed. Unmarked numbers belong to inactive results. Calls of active or inactive are those of the source. Calls follow the shape of the dose curve; as a rule, active = well fitted inhibition curve with a large enough effect; inconclusive = small, poorly fitted or top-dose-only effect; inactive = flat fitted curve, though single readings scatter. % is scaled to controls: 0 for no effect and ±100 for the full control effect; potency is read from the fitted curve at half-maximal effect.",
  "data": [
    {"test_system": "NanoLuc luciferase (engineered Oplophorus gracilirostris luciferase)", "test": "Biochemical NLuc saturation counterscreen for small molecule modulators of PMP22 gene expression - Nano-Glo assay (AID 1508638)", "conditions": "Secreted NLuc enzyme (filtered S16 cell medium), Nano-Glo luminescence; series mostly up to 57.5 µM; activity change, negative = inhibition: at the top concentration", "description": "Assay Provider: Jim Inglese Ph.D. National Center for Advancing Translational Science, National Institutes of Health, Rockville, MD CMT is a heterogeneous group of neurological disorders that affect approximately 1 in 2,500 people. In particular, the most common form of CMT, CMT1A is genetically linked to the duplication of the PMP22 gene which leads to Schwann cell overexpression, thus manifesting itself as a typical case of dose-sensitive diseases. To identify small molecule compounds that can mediate the expression of PMP22 we developed a phenotypic assay screening strategy by utilizing genome editing techniques to construct Schwann cell lines containing novel reporter technology to monitor the transcriptional or translational regulation of PMP22. For high sensitivity we use a bioluminescent reporter system embedded in the 3' UTR of the PMP22 gene (S16(c9) Pmp22-F2sN) to identify compounds that inhibit gene expression. […] We can further discriminate the effect of all transcriptionally active molecules on PMP22 translation or stability with an assay that incorporates a short NLuc peptide (HiBiT) at the C-terminus of expressed PMP22 (S16(f8) PMP22-HiBiT) allowing alpha complementation and luminescence detection of membrane-associated PMP22 protein. These assays were screened against the NCATS Sytravon Library Collection. Miniaturization of these assays to 1536-well plate format for quantitative high throughput screening (qHTS) yielded rich data sets immediately from the qHTS assay (S16(c9) Pmp22-F2sN), when compared with data from a cell viability assay (Cell TiterGlo) to identify compounds that decreased the output signals through cellular toxicity to streamline the selection process of actives for subsequent characterization using the HiBiT assay (S16(f8) PMP22-HiBiT).\nBiochemical Promega Nano-Glo solution NLuc assay PROTOCOL TABLE (format as described by Inglese J, Shamu CE and Guy RK. 2007) SEQUENCE No. (e.g., 1, 2, 3, etc.); PARAMETER (e.g., Cells, Incubation, Reagent, etc.); VALUE and DESCRIPTION. 1. Reagent. Add 2 uL substrate per well into Greiner 1536-well white/solid bottom high base, medium binding plates. 2. Compounds. Library compounds and controls added at 23nL per well, transferred by Pin Tool. 3. Incubation. Incubate plates 5 min at ambient temperature. 4. Reagent. Add 2uL NLuc enzyme solution per well of Greiner 1536-well plates. 5. Incubation. Incubate plates at room temperature for 10 min., protect from light. 6. Detector. FLuc luminescence measured using CCD-based camera (Viewlux). NOTES (numbers refer to Sequence numbers above; values are from representative experiments) 1. Freshly prepared Nano-Glo Luciferase Assay System reagent per Promega instructions, product N1120, and filtered through […]. 4. Enzyme was obtained by filtering media of S16 cells expressing secreted NLuc (Inglese et al. 2014) grown to 80-90% confluency in DMEM High Glucose, No Phenol Red media + 10% heat inactivated FBS + 1% Pen/Strep supplemented media6. Luminescence Read (Fluc): Clear filter; Exposure = 10 sec, Gain = High, Speed = Slow, Binning = 2X 6. Luminescence Read (Nluc): Clear filter; Exposure = 1 sec, Gain = High, Speed = Slow, Binning = 2X REFERENCES: 1. Inglese J, Shamu CE and Guy RK, Reporting data from high throughput screening of small molecule libraries, Nature Chemical Biology, 2007, 3(8): 438-441. doi.org/10.1038/nchembio0807-438 2. Yasgar A, Shinn P, Jadhav A, Auld DS, Michael S, Zheng W, Austin CP, Inglese J and Simeonov A, Compound Management for Quantitative High-Throughput Screening. J. Assoc. Lab. Auto., 2008, 13: 79-89. doi: 10.1016/j.jala.2007.12.004 3. Inglese, J., Dranchak, P., Moran, J. J., Jang, S. W., Srinivasan, R., Santiago, Y., Zhang, L., Guha, R., Martinez, N., MacArthur, R., Cost, G. J., and Svaren, J. (2014) Genome editing-enabled HTS assays expand drug target pathways for Charcot-Marie-tooth disease, ACS Chem Biol 9, 2594-2602.", "units": {"activity change, negative = inhibition": "%"}, "values": [
      {"smiles": "CCOc1ccc(NC(=O)c2c(NC(=O)Cc3ccccc3)sc3c2CCC(C)C3)cc1", "note": "(stereo not given)", "activity change, negative = inhibition": -19.8},
      {"smiles": "COc1ccccc1Nc1c2c(nc3ccc(NC(=O)/C=C/c4cc(OC)c(OC)c(OC)c4)cc13)CCCC2", "Potency": "4.32 µM (active)"},
      {"smiles": "CCCCOc1ccc(CN2C(=O)C(=O)c3cc(Br)cc(C)c32)cc1OC", "activity change, negative = inhibition": -8.72},
      {"smiles": "COc1ccc(CCNC(=O)c2cc(=O)c3c(C)cc(C)cc3o2)cc1OC", "Potency": "0.343 µM (active)"},
      {"smiles": "CCC1=Nc2cc(C(=O)NCCCOC(C)C)ccc2Sc2ccc(C)cc21", "activity change, negative = inhibition": -4.08},
      {"smiles": "CCCn1c2ccccc2c2cnn(CC(=O)NCC3CCN(Cc4ccc(C)cc4)CC3)c(=O)c21", "activity change, negative = inhibition": -5.62},
      {"smiles": "Cc1ccc(NC(=O)c2nc(S(=O)(=O)Cc3cccc(C)c3)ncc2Cl)cc1", "activity change, negative = inhibition": -7.03},
      {"smiles": "Cc1cc(OCC(=O)NCC2(N(C)C)CCCCC2)cc(C)c1Cl", "activity change, negative = inhibition": -4.49},
      {"smiles": "O=C(c1ccc(C(F)(F)F)cc1)N1CCC(c2nc(-c3ccc(S(=O)(=O)N4CCCC4)cc3)no2)CC1", "activity change, negative = inhibition": -5.18},
      {"smiles": "CCOC(=O)c1c(C)[nH]c(CCC(=O)NCCCN2CCN(c3cccc(Cl)c3)CC2)c1C", "activity change, negative = inhibition": -7.06},
      {"smiles": "CC(=O)N1CCCc2cc(S(=O)(=O)N3CCCC(C(=O)N4CCN(c5cccc(Cl)c5)CC4)C3)ccc21", "note": "(stereo not given)", "activity change, negative = inhibition": -13},
      {"smiles": "CCOC(=O)c1c(C)[nH]c(CCC(=O)NCCCN2CCN(c3cc(C)ccc3C)CC2)c1C", "activity change, negative = inhibition": -14.1},
      {"smiles": "CCOCCCNC(=O)c1c(NC(=O)c2nc(SC)ncc2Cl)sc2c1CCCC2", "activity change, negative = inhibition": -16.4},
      {"smiles": "CCC1CCCCN1CCCNC(=O)c1cc2c(Cl)nc3ccccc3c2s1", "note": "(stereo not given)", "activity change, negative = inhibition": -0.443},
      {"smiles": "O=C(c1ccc2c(c1)N(Cc1ccc(F)cc1)C(=O)c1ccccc1S2(=O)=O)N1CCN(c2ccccn2)CC1", "Potency": "3.43 µM (active)"},
      {"smiles": "Cc1ccc(CCNC(=O)C2CCN(c3nnc(-n4cccc4CNc4ccc(C)cc4)s3)CC2)cc1", "activity change, negative = inhibition": -9.6},
      {"smiles": "CCc1ccc(C2CC(=O)c3c([nH]c(C(=O)OCc4ccc(C)cc4)c3C)C2)cc1", "note": "(stereo not given)", "activity change, negative = inhibition": -1.46},
      {"smiles": "CC(C)(C)c1ccc(C(=O)NCC(c2ccco2)S(=O)(=O)c2ccc(F)cc2)cc1", "note": "(stereo not given)", "activity change, negative = inhibition": -10.4},
      {"smiles": "CCCS(=O)(=O)c1ncc(Cl)c(C(=O)Nc2scc(-c3ccccc3)c2C(=O)OCC)n1", "activity change, negative = inhibition": -5.14},
      {"smiles": "Cc1ccc(C)n1-c1nnc(N2CCC(C(=O)NCc3ccccc3Cl)CC2)s1", "activity change, negative = inhibition": -18.5},
      {"smiles": "Cc1nnc(SCC(=O)NCc2ccccc2Cl)c2nn(-c3ccccc3)c(C)c12", "activity change, negative = inhibition": -19.2},
      {"smiles": "COc1ccc(-c2onc(C)c2C)cc1S(=O)(=O)NCC1CCN(Cc2cccc(F)c2)CC1", "activity change, negative = inhibition": -5.11},
      {"smiles": "Cc1ccc(OCCSc2nc3ccc(NC(=O)COc4ccc(C)cc4)cc3s2)cc1", "activity change, negative = inhibition": -1.84},
      {"smiles": "Cc1cccc(Nc2cc(C)nc(-n3nc(C)cc3C)n2)c1", "Potency": "6.11 µM (active)"},
      {"smiles": "CCOC(=O)c1ccc(NC(=O)CSc2nc3c([nH]c4ccccc43)c(=O)n2C)cc1", "activity change, negative = inhibition": -7.37}
    ]}
  ]
}
